Where “and” joins values, the source holds several entries; their conditions need not be identical. Equal entries are not always repeated. About 2,100 (2.2%) of roughly 94,000 compounds were called active. The sample holds actives, similar compounds and a random draw of the others, so the mix is not that of the screen. A number with no mark means an inactive call. Cut-off read from the data, not from the text of the source: active = activity change below about -80%; inconclusive = no clear call, values can overlap the other calls; inactive = above that.
Experiment: Dd2 malaria parasite growth inhibition – SYBR Green fluorescence, single dose replicates, primary screen (AID 1159554)
Conditions: P. falciparum Dd2 growth, 72 h, at 10 µM, hits give low values
COc1ccc(NC(=O)N[C@@H]2CC[C@H](CCn3cc(-c4ccc(OC)cc4)nn3)O[C@@H]2CO)cc1 gave an activity change of -56.9%. In the case of COCC(=O)N1CCC2(CC1)CN(Cc1ccccc1Cl)[C@H](CO)c1c2c2ccc(OC)cc2n1C, the activity change is reported as -60.4%. For CC(C)NC(=O)N[C@H]1C=C[C@H](CC(=O)NCCN2CCCC2)O[C@@H]1CO, the activity change was 9.57%. With CC(C)NC(=O)Nc1ccc2c(c1)C(=O)N([C@H](C)CO)C[C@H](C)[C@H](CN(C)C(=O)Nc1ccc(C(F)(F)F)cc1)OCCCC[C@@H](C)O2 the activity change was 1.85%. C[C@@H]1CCCCO[C@@H](CN(C)S(=O)(=O)c2ccc(Cl)cc2)[C@H](C)CN([C@@H](C)CO)C(=O)c2cc(NC(=O)Cc3ccccc3)ccc2O1 gave an activity change of -69%. Compound CCCNC(=O)N1CC2(CCN(C(=O)C3CC3)CC2)c2c([nH]c3cc(OC)ccc23)[C@H]1CO has an activity change of -26.2%. In the case of CO[C@@H]1CN(C)C(=O)c2ccc(NC(=O)Nc3cc(Cl)cc(Cl)c3)cc2OC[C@H](C)NC[C@H]1C, the activity change is reported as -84.1% (active). CN1c2ccc(C3=CCCCC3)cc2[C@@H]2[C@@H](CCN2C(=O)Nc2cc(F)ccc2F)[C@@H]1CO gave an activity change of -41.1%. Compound C[C@@H]1CN([C@H](C)CO)C(=O)c2cc(-c3ccccc3)cnc2O[C@H]1CN(C)C(=O)NC1CCCC1 has an activity change of -13%. CCCNC(=O)N(C)C[C@H]1Oc2ncc(-c3ccc(F)cc3)cc2C(=O)N([C@H](C)CO)C[C@H]1C gave an activity change of 0.175%. Work on CN1C(=O)c2cc(NC(=O)C3CCCC3)ccc2OC[C@H]2O[C@@H](CC(=O)NCCc3ccncc3)CC[C@H]21 yielded an activity change of 22.6%. For Cc1ccc(S(=O)(=O)Nc2ccc3c(c2)CC(=O)N([C@H](C)CO)C[C@@H](C)[C@H](CN(C)Cc2ccc(C(F)(F)F)cc2)O3)cc1, the activity change was 32%. COc1ccc(-c2ccc([C@@H]3[C@@H](C#N)N(C(=O)C4CCCCC4)[C@H]3CO)cc2)cc1 gave an activity change of -30.1%. In the case of Cc1cc(C(=O)Nc2cccc3c2O[C@@H](CN(C)Cc2ccncc2)[C@@H](C)CN([C@@H](C)CO)C3=O)n(C)n1, the activity change is reported as 6.17%. C[C@H](CO)N1C[C@H](C)[C@@H](CN(C)S(C)(=O)=O)OCCCC[C@H](C)Oc2ccc(NC(=O)Nc3cccc4ccccc34)cc2C1=O gave an activity change of 11.4%. In the case of CCCNC(=O)c1cc2c(c(-c3cccc(-c4ccc(F)cc4)c3)n1)[C@@H](CCO)N([S@](=O)C(C)(C)C)C2, the activity change is reported as -18.8%. In the case of COc1ccc2c3c([nH]c2c1)[C@@H](CO)N(C(=O)C1CC1)CC31CCN(Cc2nccs2)CC1, the activity change is reported as -26.9%. With C/C=C/c1ccccc1[C@@H]1[C@@H](CO)N(S(=O)(=O)c2cccc(F)c2)[C@H]1C#N the activity change was -88% (active). COc1ccc(NC(=O)Nc2ccc3c(c2)C(=O)N([C@@H](C)CO)C[C@H](C)[C@H](CN(C)CC2CCCCC2)O3)cc1 showed an activity change of 13.9%. With Cc1ccccc1S(=O)(=O)N1CC(=O)N2[C@H](CO)[C@H](c3ccc(C#CC4CC4)cc3)[C@@H]2C1 the activity change was -84.8% (active). In the case of O=C(N[C@H]1CC[C@@H](CCNS(=O)(=O)Cc2ccccc2)O[C@H]1CO)c1ccccc1F, the activity change is reported as -32.4%. Compound CCCNC(=O)C[C@@H]1CC[C@H]2[C@@H](COc3ccc(NC(=O)C4CCCC4)cc3C(=O)N2C)O1 has an activity change of 5.93%. In the case of C[C@@H]1CN([C@H](C)CO)C(=O)c2cc(NC(=O)Nc3ccc(F)cc3)ccc2O[C@@H](C)CCCCO[C@H]1CN(C)Cc1ccc(Cl)c(Cl)c1, the activity change is reported as -77.2%. With COCC(=O)N1CC2(C1)CN(Cc1ccccc1F)[C@@H](CO)c1[nH]c3cc(OC)ccc3c12 the activity change was -88.4% (active). Work on C[C@@H]1CN([C@@H](C)CO)C(=O)c2cccc(NC(=O)c3cnccn3)c2O[C@H]1CN(C)Cc1ccc(-c2ccccc2)cc1 yielded an activity change of -64.1%. In the case of C[C@H]1CN([C@@H](C)CO)C(=O)Cc2cc(NC(=O)Nc3cccc4ccccc34)ccc2O[C@H]1CN(C)CC1CC1, the activity change is reported as -71.1%. In the case of C[C@H]1CN([C@@H](C)CO)C(=O)c2cccc(NS(=O)(=O)c3cccs3)c2O[C@H]1CN(C)Cc1ccc(C(=O)Nc2ccccc2N)cc1, the activity change is reported as -87.1% (active). N#C[C@@H]1[C@H](c2ccccc2-c2ccc(F)cc2)[C@@H](CO)N1c1ncc(-c2ccccc2)s1 showed an activity change of 27.4%. In the case of COc1ccc2c3c([nH]c2c1)[C@H](CO)N(Cc1nccs1)CC31CCN(Cc2cccnc2)CC1, the activity change is reported as -58.7%. With COc1cccc(CN2CC3(CN(Cc4ccccn4)C3)c3c([nH]c4cc(OC)ccc34)[C@@H]2CO)c1 the activity change was -87.9% (active). For COc1ccc2c3c([nH]c2c1)[C@@H](CO)N(C(=O)CC1CC1)CC31CCN(Cc2cccnc2)CC1, the activity change was -7.62%. Cc1ccc(S(=O)(=O)N[C@@H]2CC[C@@H](CC(=O)O)O[C@@H]2CO)cc1 gave an activity change of 10.2%. For COc1ccc(S(=O)(=O)N(C)C[C@H]2Oc3c(NC(=O)Nc4cccc5ccccc45)cccc3C(=O)N([C@@H](C)CO)C[C@H]2C)cc1, the activity change was -88.1% (active). Cc1noc(C)c1S(=O)(=O)N(C)C[C@@H]1OCCCC[C@@H](C)Oc2ccc(NS(=O)(=O)c3ccccc3)cc2C(=O)N([C@H](C)CO)C[C@@H]1C gave an activity change of -10.1%. In the case of CC(=O)N(C)C[C@H]1Oc2cc(C#Cc3ccccc3F)ccc2S(=O)(=O)N([C@@H](C)CO)C[C@H]1C, the activity change is reported as -22.1%. CCC(=O)N1CC2(C1)CN(Cc1nccs1)[C@@H](CO)c1c2c2ccc(OC)cc2n1C showed an activity change of 3.74%. COc1ccccc1S(=O)(=O)N[C@@H]1CC[C@@H](CCNC(=O)C2CCCCC2)O[C@@H]1CO showed an activity change of -1.07%. In the case of Cc1ccc(S(=O)(=O)N(C)C[C@@H]2OCCCC[C@@H](C)Oc3ccc(NC(=O)Nc4ccc(C(F)(F)F)cc4)cc3C(=O)N([C@@H](C)CO)C[C@@H]2C)cc1, the activity change is reported as -86.1% (active). For C[C@@H]1CCCCO[C@@H](CN(C)Cc2ccc(Cl)c(Cl)c2)[C@H](C)CN([C@H](C)CO)C(=O)c2cc(NC(=O)Nc3ccc(F)cc3)ccc2O1, the activity change was -83% (active). In the case of CCNC(=O)C[C@@H]1C=C[C@@H](NC(=O)C2CCOCC2)[C@@H](CO)O1, the activity change is reported as 2.77%. In the case of CNC(=O)C[C@H]1CC[C@H]2[C@H](COc3ccc(NC(=O)c4cccc(F)c4)cc3C(=O)N2C)O1, the activity change is reported as 1.45% and 0.97%. With CCCN1C[C@H](C)[C@H](OC)CN(C)C(=O)c2cc(NC(=O)NC3CCCC3)ccc2OC[C@H]1C the activity change was 20%. With COc1ccc2c3c([nH]c2c1)[C@@H](CO)N(Cc1ccccc1F)CC31CN(C(=O)C2CC2)C1 the activity change was -48%. For COc1ccc(NC(=O)Nc2ccc3c(c2)C(=O)N([C@H](C)CO)C[C@@H](C)[C@H](CN(C)Cc2ccc(Cl)c(Cl)c2)OCCCC[C@@H](C)O3)cc1, the activity change was -83.8% (active). O=C(C[C@@H]1CC[C@H]2[C@@H](COC[C@@H](O)CN2CC2CC2)O1)NCc1ccc(Cl)cc1 showed an activity change of -0.915%. In the case of C[C@@H]1CN([C@@H](C)CO)C(=O)Cc2cc(NC(=O)C3CCCCC3)ccc2O[C@@H]1CN(C)Cc1ccc(-c2ccccc2)cc1, the activity change is reported as -20.2%. For Cc1cc(C(=O)Nc2cccc3c2O[C@@H](CN(C)Cc2ccc(C(=O)Nc4ccccc4N)cc2)[C@H](C)CN([C@@H](C)CO)C3=O)n(C)n1, the activity change was -84.4% (active). With C[C@H](O)C#Cc1cnc2c(c1)C(=O)N([C@@H](C)CO)C[C@H](C)[C@@H](CN(C)C(=O)c1ccccc1)O2 the activity change was 20.4%. CN(C)CC(=O)Nc1ccc2c(c1)[C@@H]1C[C@H](CC(=O)NCc3ccc(-c4ccccc4)cc3)O[C@@H](CO)[C@@H]1O2 gave an activity change of -1.93%. Compound COc1ccccc1CNC(=O)C[C@H]1CC[C@@H]2[C@H](COC[C@H](O)CN2Cc2ccccc2)O1 has an activity change of 6.62%. Work on C[C@H]1CN([C@@H](C)CO)C(=O)c2cccc(NC(=O)c3ccc(-c4nccs4)cc3)c2O[C@H]1CN(C)Cc1ccc(C(=O)O)cc1 yielded an activity change of 24%. In the case of Cc1ccc(S(=O)(=O)N(C)C[C@H]2OCCCC[C@H](C)Oc3ccc(NC(=O)Cc4ccccc4)cc3C(=O)N([C@@H](C)CO)C[C@@H]2C)cc1, the activity change is reported as -81.9% (active). Compound COc1ccc(-c2cnc3c(c2)C(=O)N([C@@H](C)CO)C[C@H](C)[C@H](CN(C)C(=O)Cc2cccnc2)O3)cc1 has an activity change of -2.15%. For CO[C@H]1CN(C)C(=O)c2cc(NC(=O)C3CC3)ccc2OC[C@H](C)N(CC2CCCC2)C[C@@H]1C, the activity change was -38.7%. Compound COc1ccc(CN(C)C[C@@H]2OCCCC[C@@H](C)Oc3ccc(NC(=O)Nc4ccc(OC)cc4)cc3C(=O)N([C@@H](C)CO)C[C@@H]2C)cc1 has an activity change of -76.5%. In the case of C[C@H](CO)N1C[C@H](C)[C@@H](CN(C)Cc2ccc(C(=O)Nc3ccccc3N)cc2)Oc2c(NC(=O)c3ccc(-c4nccs4)cc3)cccc2C1=O, the activity change is reported as -90% (active). For COc1ccccc1S(=O)(=O)N1C[C@@H](O)COC[C@H]2O[C@H](CC(=O)O)CC[C@@H]21, the activity change was -3.23%. Work on O=C1CN(Cc2ccccc2)C[C@H]2[C@H](c3ccc(-c4ccccc4)cc3)[C@@H](CO)N12 yielded an activity change of -11%. For Cc1noc(C)c1NC(=O)N(C)C[C@@H]1Oc2cc(Br)ccc2S(=O)(=O)N([C@@H](C)CO)C[C@H]1C, the activity change was 12.9%. CN1C(=O)c2cc(NC(=O)C3CCOCC3)ccc2OC[C@@H]2O[C@@H](CC(=O)NCC3CC3)CC[C@@H]21 showed an activity change of 6.17%. Compound COc1ccc(NC(=O)N(C)C[C@@H]2Oc3ncc(-c4ccc(C#N)cc4)cc3C(=O)N([C@@H](C)CO)C[C@H]2C)cc1 has an activity change of 34.7%. With C[C@@H]1CCCCO[C@H](CN(C)S(C)(=O)=O)[C@@H](C)CN([C@H](C)CO)C(=O)c2cc(NC(=O)Nc3ccc4c(c3)OCO4)ccc2O1 the activity change was 25.2%. Cc1ccc(S(=O)(=O)N(C)C[C@@H]2OCCCC[C@@H](C)Oc3ccc(NS(=O)(=O)c4ccccc4)cc3C(=O)N([C@H](C)CO)C[C@@H]2C)cc1 showed an activity change of -57.4%. C[C@@H]1CCCCO[C@@H](CN(C)S(=O)(=O)c2cn(C)cn2)[C@H](C)CN([C@H](C)CO)C(=O)c2cc(NS(=O)(=O)c3ccc(Cl)cc3)ccc2O1 gave an activity change of -31.8%. For Cc1ccc(S(=O)(=O)Nc2ccc3c(c2)CC(=O)N([C@@H](C)CO)C[C@H](C)[C@H](CN(C)Cc2ccc(C(=O)Nc4ccccc4N)cc2)O3)cc1, the activity change was -86.6% (active). Work on CO[C@H]1CN(C)C(=O)c2cc(NC(=O)Nc3ccc4c(c3)OCO4)ccc2OC[C@@H](C)NC[C@@H]1C yielded an activity change of -43.8%. Compound CN(C)CC(=O)N[C@@H]1CC[C@H](CC(=O)O)O[C@H]1CO has an activity change of 14.9%. With C[C@@H]1CCCCO[C@H](CN(C)C(=O)Nc2cccc3ccccc23)[C@@H](C)CN([C@@H](C)CO)C(=O)c2cc(NC(=O)Nc3ccc(F)cc3)ccc2O1 the activity change was -88.2% (active).
